Bioassay records (PubChem BioAssay)
GSTO1 counter: counter-screen for RBBP9 inhibitors: inhibitors of human GSTO1 | P78417 | recombinant GSTO1, activity-based probe fluorescence polarization | inhibition, % at 5.96 µM | 300,000 tested, 1.1% active | AID 1974;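 active = inhibition above the campaign mean inhibition plus 3 SD, cut at about 35% in these data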;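 also: 0% = GSTO1-1 with DMSO and 100% = wells lacking GSTO1-1 enzyme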
Fam108B inh: Fam108B inhibition, counter-screen for RBBP9 inhibitors | recombinant Fam108B, FP-Rh probe fluorescence polarization | inhibition, % at 9.51 µM | 300,000 tested, 0.33% active | AID 1947;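 active = inhibition above the screen mean inhibition plus 3 SD, computed separately per campaign, cut at about 18% in these data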;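 also: inhibitors lower polarization as less probe binds the enzyme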
PME-1 inh: blocks human protein phosphatase methylesterase 1; Q9Y570; recombinant PME-1, FP-Rh probe fluorescence polarization; inhibition, % at 5.9 µM; 320,000 tested, 0.53% active; AID 2130;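 active = inhibition above the campaign mean of all compounds plus 3 SD, cut at about 26% in these data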;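 also: competitive labeling of PME-1 active site by serine hydrolase directed probe; 0% = PME-1 with DMSO and 100% = wells lacking PME-1 enzyme; inhibitors block probe labeling so polarization falls and inhibition rises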
LYPLA1 inh: blocks human lysophospholipase 1, a PME1 counter-screen | AID 2174 | 320,000 tested, 0.16% active | recombinant LYPLA1, FP-Rh probe fluorescence polarization | inhibition, % at 5.9 µM;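 active = inhibition above the mean of all tested compounds plus 3 SD, set per campaign, cut at about 14% in these data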;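 also: inhibitors block serine hydrolase probe labeling of LYPLA1 so polarization falls; 0% = enzyme with DMSO and 100% = wells lacking LYPLA1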
LYPLA2 inh: LYPLA2 (human) inhibition in PME1 counter-screen. recombinant LYPLA2, FP-Rh probe fluorescence polarization. inhibition, % at 5.9 µM. 320,000 tested, 0.38% active;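 active = inhibition above the screen-wide mean plus 3 SD, limit set per campaign, cut at about 26% in these data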;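 also: 0% = LYPLA2 with DMSO and 100% = wells lacking LYPLA2 enzyme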
PREPL inh: inhibits the human prolyl oligopeptidase-like enzyme | inhibition, % at 5.96 µM | Q4J6C6 | 320,000 tested, 0.68% active | recombinant PREPL, fluorescence polarization activity-based probe; in the data active = inhibition above about 43%;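 also: 0% = enzyme with DMSO and 100% = wells lacking enzyme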
Target sequence (Q4J6C6 whole entry, looked up): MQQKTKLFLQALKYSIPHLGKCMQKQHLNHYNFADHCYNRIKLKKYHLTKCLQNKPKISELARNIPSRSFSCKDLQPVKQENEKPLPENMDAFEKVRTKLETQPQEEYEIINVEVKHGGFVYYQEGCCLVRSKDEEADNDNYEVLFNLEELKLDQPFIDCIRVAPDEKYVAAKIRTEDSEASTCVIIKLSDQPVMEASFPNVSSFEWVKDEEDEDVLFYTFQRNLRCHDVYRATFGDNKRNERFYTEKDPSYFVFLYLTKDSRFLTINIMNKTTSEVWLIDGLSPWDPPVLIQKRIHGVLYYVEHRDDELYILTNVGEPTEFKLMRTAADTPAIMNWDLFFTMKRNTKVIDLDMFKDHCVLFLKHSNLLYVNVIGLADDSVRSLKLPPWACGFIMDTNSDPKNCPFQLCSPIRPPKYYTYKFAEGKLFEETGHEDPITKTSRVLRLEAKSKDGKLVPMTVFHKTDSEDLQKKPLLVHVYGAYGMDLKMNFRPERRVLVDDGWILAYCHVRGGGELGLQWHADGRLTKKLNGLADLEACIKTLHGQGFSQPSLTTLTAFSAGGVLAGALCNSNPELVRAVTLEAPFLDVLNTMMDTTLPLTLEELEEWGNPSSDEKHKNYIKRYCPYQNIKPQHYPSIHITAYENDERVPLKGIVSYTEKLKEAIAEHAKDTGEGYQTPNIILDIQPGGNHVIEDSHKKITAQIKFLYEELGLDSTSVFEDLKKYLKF
Starred values were filed as active, the others as inactive; · = not tested or not shown. Hits are enriched below; roughly 2% of the tested compounds scored in any of these assays.

SMILES	GSTO1 counter	Fam108B inh	PME-1 inh	LYPLA1 inh	LYPLA2 inh	PREPL inh
O=C(C1=C[C@H](c2ccc(Br)cc2)C[C@H](OCCCCO)O1)N1CCN(Cc2ccc3c(c2)OCO3)CC1	-10	-2	4	-5	7	34
CCOC(=O)N/N=C/c1cc(OC)c(O)c(OC)c1	2	4	0	-4	-2	4
COc1ccc(N(CC(=O)N/N=C(\C)c2ccc(OC)c(OC)c2)S(=O)(=O)c2ccccc2)cc1	3	0	2	-1	6	-3
O=S(=O)(c1ccc2ncn(O)c2c1)N1CCOCC1	0	-3	-1	0	1	0
CC(C)CC(NC(=O)c1cccs1)c1nnc(SCc2ccc(Cl)c(Cl)c2)n1C (centres undefined)	5	-3	3	0	0	12
COc1cc2[nH]c(C(=O)NN)c(N)c2cc1OC	39*	9	4	-4	-8	22
CCN(CC)c1ccc(Nc2nc(N3CCOCC3)c3ccccc3n2)cc1	7	6	-9	3	5	36
Cc1cccc2cc(/C=N/Nc3ccc(C(=O)O)cc3)c(Cl)nc12	8	11	36*	14	14	14
CC(C)(C)OC(=O)N1CCC(NC(=O)c2[nH]cnc2C(=O)Nc2cccc(Cl)c2)CC1	·	·	-7	1	1	9
COc1ccc(Cn2c(N)c(C#N)c3nc4ccccc4nc32)cc1	39*	2	0	-8	0	7
O=C(CNC(=O)c1ccco1)OCN1C(=O)c2ccccc2C1=O	37*	1	0	-1	3	2
Cc1ccc(N/N=C2\CS(=O)(=O)N(C)c3ccsc32)cc1	5	7	7	-5	1	72*
COc1cccc(CNC(=O)CCCc2cn(C)c3ccccc23)c1	-1	-1	134*	1	4	-11
CCOC(=O)c1nn(-c2ccc(OCC)cc2)c2nc(-c3ccco3)c(C#N)c(=O)n12	0	-3	-1	-2	-5	4
O=C1CCCc2c1sc1nc3n(c(=O)c21)CCCCC3	-2	1	-1	-2	-4	4
Cc1ccc(NC(=O)CCCNC(=O)c2ccc(Cl)cc2)c(O)c1	1	-3	10	3	6	18
COc1ccc(NC(=O)C2CC(c3ccccc3Cl)=NO2)cc1 (centres undefined)	9	-3	-2	1	3	-6
CCN(CC(=O)NC(C)(C)C)C(=O)COc1c(Cl)cc(Cl)c2ccc(C)nc12	7	-3	1	-3	-3	23
CC(=O)N1CCN(S(=O)(=O)c2cccc(C(=O)NCc3ccc(F)cc3)c2)CC1	·	·	·	·	·	19
C1=CC2c3ccccc3NC(c3ccncc3)C2C1 (centres undefined)	47*	13	11	-2	9	33
Cc1oc2cc(O)ccc2c(=O)c1Oc1ccc2ccccc2c1	37*	0	-6	-2	1	-8
Cc1ccc(S(=O)(=O)N2CCN(C(=O)Cn3c(=O)cnc4ccccc43)CC2)cc1	·	·	37*	-1	5	11
COc1ccc(-c2cc(-c3ccco3)[nH]c(=O)c2C#N)cc1OC	22	9	1	-1	1	2
O=C1[C@@H]2Cc3c([nH]c4ccccc34)CN2C(=O)CN1CCCO	2	1	0	-15	1	6
CCOc1cc(/C=C(/C#N)c2nc3ccccc3[nH]2)ccc1OCc1ccc(C(=O)O)o1	-29	-7	-8	-4	-8	59*
SMILES	GSTO1 counter	Fam108B inh	PME-1 inh	LYPLA1 inh	LYPLA2 inh	PREPL inh
C=CC[C@@H]1C=C(C)C[C@H](C)C[C@H](OC)[C@H]2O[C@@](O)(C(=O)C(=O)N3CCCC[C@H]3C(=O)O[C@H](/C(C)=C/[C@@H]3CC[C@@H](O)[C@H](OC)C3)[C@H](C)[C@@H](O)CC1=O)[C@H](C)C[C@@H]2OC	9	-4	-7	0	-2	55*
COc1ccccc1NC(=O)Nc1cccnc1	-1	-1	8	3	7	11
CCOc1cc(CN2CCN(c3cccc(C(F)(F)F)c3)CC2)ccc1OC	0	1	-3	-1	-2	10
CCOc1cc(C(c2c(C)[nH][nH]c2=O)c2c(C)[nH][nH]c2=O)ccc1OS(=O)(=O)c1ccc(C)cc1	-19	4	1	0	3	-2
COc1ccccc1CN(C)C(=O)COC(=O)c1ccc(Cl)nc1	·	·	·	·	·	-7
O=C(c1ccc2c(c1)OCO2)N1CCN(c2ccccc2)CC1	4	1	1	0	8	15
Cc1cc(C(=O)OCC(=O)c2ccc(Cl)c([N+](=O)[O-])c2)c2cccc(C)c2n1	37*	-6	-3	-8	-5	0
O=C1c2sc3nc4n(c(=O)c3c2CCC1Br)CCCCC4 (centres undefined)	55*	-4	-3	-7	-12	-5
Cc1ccc2n(n1)c(=O)c(Cc1ccccc1)c([O-])[n+]2-c1ccccc1	6	1	-6	-1	-2	2
O=C(CSc1nnc(-c2ccc3c(c2)OCO3)o1)Nc1ncc(Cl)cc1Cl	4	2	-4	-1	2	-1
Cc1nn(Cc2ccccc2)c2c1C(c1cccnc1)C(C#N)=C(N)O2 (centres undefined)	16	0	1	-2	-5	0
Oc1ccccc1/C=N/Nc1cc(N2CCCC2)nc(N2CCCC2)n1	73*	8	16	-5	-6	29
O=C(c1ccccc1F)N1CCN(Cc2nc3sc4c(c3c(=O)[nH]2)CCCC4)CC1	0	0	27*	0	-3	14
C(=N\Nc1nc(Nc2ccccc2)nc(N2CCOCC2)n1)/c1c[nH]c2ccccc12	-12	15	26	-6	-9	34
CC(=O)c1ccc2c(c1)C1C=CCC1C(c1ccncc1)N2 (centres undefined)	44*	14	-7	0	7	12
O=C(CCS(=O)(=O)c1ccc(Br)s1)N1CCc2ccccc21	36*	-2	6	-3	-1	-45
CC(C)(C)NC(=O)NC(=O)CSc1nnc(COc2ccccc2Cl)o1	36*	0	6	4	4	2
CC(=O)Oc1c(I)cc(I)cc1C(=O)Nc1ccc(Cl)cc1	-17	-1	61*	-13	-23	17
COc1cc(/C=C(\C#N)c2nc3ccccc3[nH]2)ccc1OC(=O)c1ccco1	5	-15	-13	-14	-16	80*
O=C(CNc1ccc(F)cc1)N/N=C/c1c(O)ccc2ccccc12	12	9	37*	-9	-2	37
O=C1c2cccc3c(N4CCCCC4)ccc(c23)C(=O)N1CCO	-41	-3	-4	3	2	21
CCOc1ncccc1C(=O)N(C)CC(=O)Nc1ccccc1SC	8	5	-1	1	4	15
CCOC(=O)c1sc(N(Cc2ccccc2)C(=O)COC(=O)c2ccccc2O)nc1C	11	-9	-1	-2	0	-14
CCOc1cccc(/C=N/Nc2nc(N3CCCC3)nc(N3CCCC3)n2)c1O	6	5	23	0	-3	50*
O=C(NCc1cccnc1)C1CCN(S(=O)(=O)c2cc([N+](=O)[O-])ccc2Cl)CC1	·	·	·	·	·	19
O=C(NC(C(=O)N/N=C/c1cc([N+](=O)[O-])ccc1O)c1n[nH]c(=O)c2ccccc12)c1ccccc1 (centres undefined)	-75	7	49*	-4	-2	17
COC(=O)c1[nH]c2ccccc2c1NC(=O)CN1CCN(C(=O)c2ccco2)CC1	36*	-5	1	-1	5	8
